Experimental findings from PubChem BioAssay AID588492 (Sanford-Burnham Center for Chemical Genomics, 2011) are described below.

About 2,300 (0.64%) of roughly 360,000 compounds were called active.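 How the source made its calls: active means compounds giving at least 50% protection of heart cells from peroxide-induced death in the single-dose screen, raw or plate-pattern-corrected value; inactive means the rest.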 This excerpt belongs to a sample that is enriched for actives.

The experiment can be described thus: cardioprotection against H2O2-induced cell death, primary screen, uHTS, H9c2 cells, ATPLite luminescence (AID 588492).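 Further: 0% = DMSO wells with peroxide and 100% = DMSO wells without peroxide.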 The following applies: H9c2 cardiomyocytes, H2O2 injury protection, 2 h, at 20 µM, stronger effect = higher value. On the technique in general: Cellular ATP, detected with luciferase, serves as a proxy for viable cell number.
Turning to `Cc1cc(C(F)F)nn1CC(=O)NC1CCCCCC1`, the protection from H2O2 cell death was -3.7% (inactive).

As to `COc1cc(NC(=O)COC(=O)c2ccc([N+](=O)[O-])s2)cc(OC)c1OC`, the protection from H2O2 cell death is 41.6% (inactive).

On to `COc1cccc(CNc2nc3cc(-c4csc5ccccc45)sc3c(=O)n2C)c1`, for which the protection from H2O2 cell death was -3.9% (inactive).

As to `O=C(Nc1ccc(Cl)cc1)c1csc([C@H]2C[C@H](O)[C@@H](CO)O2)n1`, the protection from H2O2 cell death was -8.3% (inactive).

As to `CC(C)c1nnc(NC(=O)C2CC(=O)N(CCc3ccc(F)cc3)C2)s1` (stereo not drawn), the protection from H2O2 cell death was -4.8% (inactive).

Regarding `O=c1[nH]nc(Cc2ccccn2)c2ccccc12`, the protection from H2O2 cell death is 84.4% (active).

In the case of `COc1ccc(NS(=O)(=O)c2ccc(C)c(C(=O)NCC(c3cccs3)N3CCOCC3)c2)cc1` (stereo not drawn), the protection from H2O2 cell death was -1.3% (inactive).

With `Cc1onc(-c2ccccc2Cl)c1C(=O)OCc1nnc(-c2ccccc2)o1`, the protection from H2O2 cell death is -13.6% (inactive).

As for `CCn1c(C(O)c2cc(OC)ccc2OC)nc2ccccc21` (stereo not drawn), the protection from H2O2 cell death is -3.6% (inactive).

As for `Cc1cc(=O)oc2c(C)c(OCC(=O)NCCc3ccc(S(N)(=O)=O)cc3)ccc12`, the protection from H2O2 cell death is -0.5% (inactive).

In the case of `Cc1ccccc1N(C(=O)CNC(=O)c1cccs1)C(C(=O)NC1CCCC1)c1ccncc1` (stereo not drawn), the protection from H2O2 cell death was 1.9% (inactive).

Turning to `O=C(CCN1CCCCC1)Nc1ccc(F)c(F)c1`, the protection from H2O2 cell death is 0.6% (inactive).

`Cc1ccc(S(=O)(=O)N(C)CC(=O)OCC(=O)Nc2ccccc2)cc1`: the protection from H2O2 cell death was -0.1% (inactive).

On to `O=C(OCC(=O)N1CCN(c2ccccc2)CC1)c1ccc([N+](=O)[O-])s1`, for which the protection from H2O2 cell death was -0.2% (inactive).

For the compound `CN(C)C(CNC(=O)CCCOc1ccccc1)c1ccco1` (stereo not drawn), the protection from H2O2 cell death is 4.6% (inactive).

Take `CC(OC(=O)CNC(=O)c1cccc(F)c1)C(=O)NC1CCCCC1C` (stereo not drawn): the protection from H2O2 cell death was 2% (inactive).

In the case of `COc1cc(CO)c(C2(CO)CCCC2)cc1OC`, the protection from H2O2 cell death is 2.5% (inactive).

With `Fc1ccc(-c2ccc(-c3nn4c(-c5ccco5)nnc4s3)o2)cc1`, the protection from H2O2 cell death is 98.7% (active).

Turning to `COc1ccc(-c2ccc3[nH]c4c(c3c2)CCN2C[C@H]3[C@H](C)ON(C)[C@H]3C[C@@H]42)cc1`, the protection from H2O2 cell death is 54.5% (active).

Regarding `COc1ccc(-c2[nH]ncc2/C=N/NC(=O)c2cc(Br)ccc2O)c(OC)c1`, the protection from H2O2 cell death is 3.5% (inactive).

Regarding `COc1cccc(/C=C/C(=O)OCC(=O)N2CCN(c3ccccc3)CC2)c1`, the protection from H2O2 cell death is 2% (inactive).

Consider `CCOC(=O)N1CCN(C(c2cccnc2)c2ccc3cccnc3c2O)CC1` (stereo not drawn), for which the protection from H2O2 cell death is 69.3% (active).

On to `Cc1ccc([N+](=O)[O-])c(OCCCNCC(C)O)c1` (stereo not drawn), for which the protection from H2O2 cell death was 0.6% (inactive).

In the case of `O=C(CSc1c2c(nc3ccc(Cl)cc13)CCCC2)NCc1ccco1`, the protection from H2O2 cell death was 5.3% (inactive).

In the case of `COc1ccc(C(=O)CSc2nnc(NC(=O)C3CC(=O)N(c4cccc(OC)c4)C3)s2)cc1` (stereo not drawn), the protection from H2O2 cell death is -1.6% (inactive).

As for `C[C@H]1Cn2cnc(C(=O)N[C@@H](Cc3c[nH]c4ccccc34)C(=O)OC(C)(C)C)c2C(=O)N1`, the protection from H2O2 cell death is 99.5% (active).

As to `O=C(CSc1cccc2cccnc12)N/N=C/c1cccnc1`, the protection from H2O2 cell death is -2.6% (inactive).

Turning to `COCCNc1nc(-c2ccccc2)nc2c1oc1ccccc12`, the protection from H2O2 cell death was 1.8% (inactive).

Consider `Cn1c(C(=O)NCCc2ccsc2)cc2c(=O)n(C)c3ccccc3c21`, for which the protection from H2O2 cell death is 96.5% (active).

In the case of `Cc1ccc2sc(NNC(=O)c3ccc4c(c3)OCCO4)nc2c1C`, the protection from H2O2 cell death is 81.8% (active).

As to `c1ccc(Cc2nn3c(Cn4cnc5ccccc54)nnc3s2)cc1`, the protection from H2O2 cell death is -4.9% (inactive).

On to `CC12CCC(=O)N1C(C(=O)Nc1ccc(F)c(F)c1F)CS2` (stereo not drawn), for which the protection from H2O2 cell death is 0.6% (inactive).

Turning to `CCOC(=O)c1nc(Nc2ccc(C(=O)OC)cc2)c2ccccc2n1`, the protection from H2O2 cell death is 50.6% (active).

On to `CCCCC(=O)Nc1cc(C)c2c(=O)oc3ccccc3c2n1`, for which the protection from H2O2 cell death was 77.7% (active).

Take `O=C1OC[C@@H]2CCCN2C(=O)[C@H](CC(=O)N(CCO)Cc2ccccc2)C/C=C\CC[C@@H]1Cc1ccc(F)cc1`: the protection from H2O2 cell death is 2.9% (inactive).

Consider `Cc1cccnc1C(NC(=O)C1CCN(Cc2ccc(Cl)c(Cl)c2)CC1)c1ccc(Cl)cc1` (stereo not drawn), for which the protection from H2O2 cell death is 4.5% (inactive).

Take `Cc1nn(C)c(C)c1S(=O)(=O)N1CCC(CO)(Cc2ccc(Cl)cc2)CC1`: the protection from H2O2 cell death is -21.2% (inactive).

`CC(C)C(=O)N1CCN(c2nc(-c3ccccc3)c3c(c2C#N)CC(C)(C)OC3)CC1`: the protection from H2O2 cell death is 15.1% (inactive).

For the compound `Cc1ccc2c(CSc3nncs3)cc(=O)oc2c1`, the protection from H2O2 cell death was -3.2% (inactive).

Consider `O=C(NC(=O)N1CCSCC1)c1c(Cl)cccc1Cl`, for which the protection from H2O2 cell death is 4.6% (inactive).

`C#Cc1cc(N2CCN(C(=O)c3ccoc3)CC2)n2nc(-c3cccc(Cl)c3)cc2n1`: the protection from H2O2 cell death is 84.5% (active).

Regarding `O=C(NCCN1C(=O)C2C3C=CC(C3)C2C1=O)Nc1ccccn1` (stereo not drawn), the protection from H2O2 cell death is -2.9% (inactive).

As to `C[C@H](NC(=O)c1nc[nH]c1C(=O)NCC(=O)OC(C)(C)C)C(=O)OCc1ccccc1`, the protection from H2O2 cell death was 41.9% (inactive).

Regarding `CCc1cccc(CC)c1N1C(=O)CC(Sc2ccccc2N)C1=O` (stereo not drawn), the protection from H2O2 cell death was -0.9% (inactive).

With `CCc1nc2ccc(C(=O)N(C)Cc3ccco3)cn2c1N(C)C(=O)Cc1ccccc1`, the protection from H2O2 cell death is -2.1% (inactive).

In the case of `O=C(NCc1ccco1)c1cc(-c2cccnc2)nc2ccc(Cl)cc12`, the protection from H2O2 cell death was 74% (active).

For the compound `COC(=O)c1ccc(CSc2ccc3nnc(-c4ccccc4)n3n2)o1`, the protection from H2O2 cell death is 80.8% (active).

As for `CC1(C(=O)OCC(=O)Nc2ncc(Cl)cc2Cl)CC1(Cl)Cl` (stereo not drawn), the protection from H2O2 cell death is -1.6% (inactive).

Take `Nc1nc2cc(Cl)ccc2n1N`: the protection from H2O2 cell death is 1.6% (inactive).

As for `Cc1ccc(OCC(=O)Nc2ccc3oc(=O)ccc3c2)cc1C`, the protection from H2O2 cell death was 0.6% (inactive).

Regarding `CN=c1scc(-c2cc(OC)ccc2OC)n1/N=C/c1c(C)[nH]c2ccccc12`, the protection from H2O2 cell death is 0.4% (inactive).

`O=C(OCc1nnc(-c2ccccc2)o1)c1cc(=O)[nH]c2ccccc12`: the protection from H2O2 cell death was 3.9% (inactive).

Turning to `CCC1(CC)NC(=O)N(CC(=O)OCC(=O)c2cc(C)c(C)cc2C)C1=O`, the protection from H2O2 cell death is 4.7% (inactive).

Turning to `Cc1cc2c3ccccc3[nH]c(=O)n2n1`, the protection from H2O2 cell death is 2.8% (inactive).

On to `CCOC(=O)Cc1csc(NC(=O)COc2ccc3c(C)cc(=O)oc3c2)n1`, for which the protection from H2O2 cell death was 71.2% (active).

Consider `O=C1N[C@@H](c2ccccc2)COC(=O)[C@H](Cc2ccc(F)cc2)C/C=C\C[C@@H]1CC(=O)N(CCO)Cc1ccccc1`, for which the protection from H2O2 cell death was 8.2% (inactive).

For `COCCNC(=S)c1ccc(OC)cc1`, the protection from H2O2 cell death was 5.4% (inactive).

As to `O=C(NCCc1ccccc1)/C(=C\c1ccc([N+](=O)[O-])cc1)NC(=O)c1ccccc1`, the protection from H2O2 cell death was 16.6% (inactive).

In the case of `COc1cc(-c2nnc(NC(=O)CS(=O)(=O)c3ccc(Cl)cc3)o2)cc(OC)c1OC`, the protection from H2O2 cell death is 6.5% (inactive).

With `O=C(Cn1[nH]c(=O)c2ccccc2c1=O)Nc1cccc(-c2nnc3n2CCCCC3)c1`, the protection from H2O2 cell death is 23.4% (inactive).

Regarding `Cn1cccc1C(=O)NC(=O)COC(=O)Cc1coc2ccc3ccccc3c12`, the protection from H2O2 cell death is -3.6% (inactive).

On to `O=C(COC(=O)c1cccc(Cl)c1)NC1CCCCCCC1`, for which the protection from H2O2 cell death is -3.2% (inactive).

With `CCOC(=O)N1CCN(Cc2oc(CO)cc(=O)c2O)CC1`, the protection from H2O2 cell death is 13% (inactive).

Consider `COc1cc(-c2nnc(NC(=O)C3=COCCO3)o2)cc(OC)c1OC`, for which the protection from H2O2 cell death is -5.7% (inactive).

For the compound `CCOC(=O)c1cnc(-n2nc(C)cc2C)nc1NNc1cc(C)nc(-c2ccccc2)n1`, the protection from H2O2 cell death was 78.5% (active).

As to `O=C1CCC/C=C/C[C@@H](CC(=O)N(CCO)Cc2ccccc2)C(=O)NC[C@H](c2ccccc2)O1`, the protection from H2O2 cell death was 0.5% (inactive).

In the case of `COc1ccc(-c2cc(NC=O)c3ncc(-c4ccccc4)n3c2)cc1OC`, the protection from H2O2 cell death is 74.5% (active).

Consider `COc1ccc(CNC(=O)/C(C#N)=C/c2cccc(OC)c2OC)cc1`, for which the protection from H2O2 cell death was 1.5% (inactive).

For the compound `CCN(CC)Cc1nc2sc(C)c(C)c2c(=O)[nH]1`, the protection from H2O2 cell death is 12.4% (inactive).

Regarding `COC(=O)c1ccc(C(NC(=O)OCc2ccccc2)/C(F)=C/[C@@H](C)C(=O)O)cc1` (stereo partly drawn), the protection from H2O2 cell death is 1.8% (inactive).

As to `CN1CCNC(=O)C1CC(=O)N1CC=C(c2ccc(F)cc2)CC1` (stereo not drawn), the protection from H2O2 cell death is -0.1% (inactive).

Take `CC(C)(C)C(=O)Nc1cccc(-c2ccc[nH]2)n1`: the protection from H2O2 cell death is 5.3% (inactive).

Regarding `CN(C(=O)c1ccccn1)c1nnc(-c2ccccn2)s1`, the protection from H2O2 cell death was -5.5% (inactive).

For the compound `CC(C)C1CCN(C(=O)C2CCC(=O)N(C3CCCCCC3)C2)CC1` (stereo not drawn), the protection from H2O2 cell death was -2.1% (inactive).

For the compound `C[C@@H]1CC[C@]2(O[C@@H](CCO)C[C@H](O)[C@H]2O)O1`, the protection from H2O2 cell death is -5.8% (inactive).

Take `Nc1ccc2nc3c(=O)[nH]c(=S)[nH]c3nc2c1`: the protection from H2O2 cell death is -6.1% (inactive).

As to `CCCCN(CCCC)CCC(O)c1cc2c(Cl)cc(Cl)cc2c2cc(C(F)(F)F)ccc12` (stereo not drawn), the protection from H2O2 cell death was -33.9% (inactive).

As for `CCNC(=O)C1(C)CCCN(Cc2noc(-c3ccccc3OC)n2)C1` (stereo not drawn), the protection from H2O2 cell death was -1.9% (inactive).

For `S=c1ccc2ccccc2[nH]1`, the protection from H2O2 cell death was 4.8% (inactive).

As to `COc1ccc(N2CCN(C(=O)COc3ccc4c(C)cc(=O)oc4c3)CC2)cc1`, the protection from H2O2 cell death was 19.4% (inactive).

Consider `Cc1nc(NC(=O)c2ccc3c(c2)OCCO3)ccc1Br`, for which the protection from H2O2 cell death was -4.4% (inactive).

In the case of `CCOC(=O)c1cc(-c2nnc(-c3cc(OC)c(OC)c(OC)c3)o2)c(C)nc1C`, the protection from H2O2 cell death was 119% (active).

With `CCCCC(=O)Nc1ccc2c(c1)C(=O)NC2=O`, the protection from H2O2 cell death is 9.9% (inactive).

For the compound `CCc1c(C)nc2ncnn2c1N1CCC(C(=O)NCc2ccc3c(c2)OCO3)CC1`, the protection from H2O2 cell death was -1.5% (inactive).

For `CC(Nc1ccccc1)c1cccnc1` (stereo not drawn), the protection from H2O2 cell death is 4.3% (inactive).

With `NC(=O)CSC1=Nc2ccccc2C2=NC(CCC(=O)NCc3ccc(F)cc3)C(=O)N12` (stereo not drawn), the protection from H2O2 cell death was 2.5% (inactive).

`O=c1cc(CN2CCN(S(=O)(=O)/C=C/c3ccccc3)CC2)c2ccc(O)cc2o1`: the protection from H2O2 cell death is 24.9% (inactive).

As to `O=C(Nc1ccc(Cl)cc1)c1cccc(OC(=S)N2CCOCC2)c1`, the protection from H2O2 cell death is -15.8% (inactive).

In the case of `NC(=O)c1ccsc1NC(=O)COC(=O)Cc1n[nH]c(=O)c2ccccc12`, the protection from H2O2 cell death was 78.3% (active).

Take `CCOC(=O)C1CCN(S(=O)(=O)c2ccc3c(c2)N(C)C(=O)CC(=O)N3C)CC1`: the protection from H2O2 cell death is -1.6% (inactive).

As to `COc1cccc(-c2ccc(SCC(=O)N3CCN(c4ccccc4)CC3)nn2)c1`, the protection from H2O2 cell death is 53.9% (active).

For `Cc1ccc(CNS(=O)(=O)c2ccc3c(c2)N(C)CCO3)cc1`, the protection from H2O2 cell death was -9.1% (inactive).

Turning to `COc1cc2[nH]c(O)c(C=O)c2cc1OC`, the protection from H2O2 cell death is 4.5% (inactive).
